# Reference: PubChem BioAssay
# Values without a mark were called inactive. No rule for the calls is given here.
# Molecular target: L-lactate dehydrogenase (Plasmodium falciparum (isolate CDC / Honduras)) (UniProt Q27743)
# Experiment: PfLDH activity inhibition – cell lysate, 3D7 strain, counter-screen for P. falciparum growth inhibition project (AID 2304);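 also: 0% = vehicle and 100% = reference inhibitor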
# Conditions: P. falciparum 3D7 crude extract, LDH APAD/NBT absorbance; at 2 µM; stronger effect = higher value
# Chain of L-lactate dehydrogenase (Plasmodium falciparum (isolate CDC / Honduras)) (Q27743 whole entry, looked up): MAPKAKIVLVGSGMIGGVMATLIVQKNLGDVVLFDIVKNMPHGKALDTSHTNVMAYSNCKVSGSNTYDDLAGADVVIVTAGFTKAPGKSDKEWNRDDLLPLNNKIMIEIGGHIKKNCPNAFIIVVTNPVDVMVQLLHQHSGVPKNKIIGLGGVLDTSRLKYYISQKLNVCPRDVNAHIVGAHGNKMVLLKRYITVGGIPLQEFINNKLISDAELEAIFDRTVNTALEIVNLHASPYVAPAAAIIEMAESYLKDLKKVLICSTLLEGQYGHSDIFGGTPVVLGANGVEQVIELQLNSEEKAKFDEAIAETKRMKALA
row,SMILES,inhibition [%]
1,O=c1cc(NC[C@@H]2CCC[C@@H]2NCc2ccc(Cl)c(Cl)c2)[nH]c2ccccc12,-1
2,O=C(NCCN1CCN(S(=O)(=O)c2ccc(OC3CCNCC3)c(Br)c2)CC1)c1ccc(Cl)c(Cl)c1,-3
3,CCc1ccc(N2C(N)=NC(N)=NC2(C)C)cc1,-2
4,CN1CCN(c2ccnc3ccc(NC(=O)Nc4ccc5c(c4)CCCC5=O)cc23)CC1,4
5,CCOC(=O)c1[nH]c2ccc(F)cc2c1NC(=O)CN1CCN(c2cccc(C(F)(F)F)c2)CC1,-2
6,COc1ccc(CN2CCCN(Cc3cccc(C(=O)Nc4ccc(C)c(F)c4)c3)CC2)cc1,-3
7,O=C(NCCCCN1CCC(c2ccc3ccccc3c2O)CC1)c1ccc(-c2ccc(Cl)cc2)cc1,-2
8,CN(C)Cc1ccc(-c2cc3ncnc(Nc4ccc(OCc5cccc(F)c5)c(Cl)c4)c3s2)[nH]1,6
9,CN(C)CCN(C)Cc1ccc(-c2ccc(NC(=O)c3cccc(Cl)c3)cc2)cc1,1
10,COc1cc(NC(=O)c2ccc3oc4ccccc4c3c2)ccc1OCCN1CCCCC1,-4
11,COc1ccc(CN(C)CCOc2ccc(NC(=O)c3cccc4c(=O)cc(-c5ccccc5)[nH]c34)cc2)cc1OC,-3
12,CC(=O)Nc1ccc(Nc2c3ccccc3nc3ccccc23)cc1,3
13,CN1C(=O)C(=O)N(CCCCCON=C(N)N)C1=S,-1
14,CCN1CCN(CCCNc2ccnc3cc(Cl)ccc23)CC1,2
15,CS(=O)(=O)CCNCc1cccc(-c2cc3c(Nc4ccc(OCc5ccccc5)cc4)ncnc3cn2)c1,2
16,COc1ccc(CNCc2ccc(-c3ccc(-c4nc5ccc(C(F)(F)F)cc5[nH]4)cc3)cc2)cc1,7
17,Cc1cc(-c2cccc3c(C(=O)N4CCc5cc6nccc(N7CCN8CCC[C@H]8C7)c6cc54)cccc23)cc(C)n1,-3
18,Nc1nc2c(ncn2COC2COP(=O)(O)OC2)c(=O)[nH]1 (stereo not given),7
19,O=C(CCN(Cc1ccco1)c1nc(-c2ccc(F)cc2)nc2ccccc12)NC1CC1,4
20,O=C(Nc1cccc(-c2ccc(-c3nc4ccc(C(F)(F)F)cc4[nH]3)cc2)c1)Nc1ccc(F)c(F)c1F,-2

row,SMILES,inhibition [%]
1,Cc1nc(N)nc(N)c1C#CC1CCCC1,4
2,Cn1ncc2ccc(Nc3nccc(-c4ccc5c(c4)c(N)nn5C)n3)cc21,-2
3,Clc1ccccc1CNc1noc(-c2sccc2Br)n1,-7
4,CN1CCC(Oc2cc(CN3CC[C@H](NC(=O)c4ccc(Cl)c(Cl)c4)C3)ccc2I)C1 (stereo not given in full),1
5,CCc1cn2c3c(cc(C(=O)N[C@@H](Cc4ccccc4)[C@H](O)CNC4CCCCC4)cc13)N(CC)S(=O)(=O)CC2,-5
6,CN1CCN(c2nc(NCCNc3ccc([N+](=O)[O-])cc3)c3ccccc3n2)CC1,6
7,O=S(=O)(NCCN1CCCC1)c1ccc(-c2ccc(CN3Cc4ccccc4C3)cc2)s1,5
8,CSc1c(CNCCCNc2cc(=O)c3ccccc3[nH]2)[nH]c2ccccc12,2
9,CN1CCC(NCc2ccc(-c3cccc(S(=O)(=O)NCc4ccccc4)c3)cc2)CC1,-3
10,COc1ccc(-c2ccnc(-c3cccc(-c4ccccn4)n3)c2)cc1,-1
11,CC1CN(c2ccc(C(=O)NCC3CC3)cc2NC(=O)OCc2ccccc2)CC(C)O1 (stereo not given),-2
12,Cc1noc(=O)c2ccc(NC(=O)C(O)(CSc3ccccc3)CC(C)C)cc12 (stereo not given),0
13,CCCCOP(=O)(COc1ccc(CCN(CC(O)COc2cccc3[nH]c4ccccc4c23)CC(O)COc2cccc3[nH]c4ccccc4c23)cc1)C1CCCCC1 (stereo not given),4
14,COc1ccc(NC(=O)Nc2cccc(-c3ccncc3)c2)cc1N1CCN(C)CC1,5
15,CC(=O)c1c[nH]c2ccc(/C=C/C(=O)NC3CCC(CCN4CCc5ccc(C#N)cc5CC4)CC3)cc12 (stereo not given),9
16,c1ccc(COc2ccnc(NCCCOc3cccc(CN4CCCCC4)c3)c2)cc1,-2
17,Cc1cccc(OCC(=O)Nc2cccc(NC(=O)COc3cccc(C)c3)n2)c1,0
18,Cn1nc(-c2ccccc2F)c2cc(C(=O)Nc3cccnc3)sc21,3
19,CCN(CC)CCCSc1ccc(-c2ccc(SCCCN(CC)CC)cc2)cc1,-8
20,COCCCNc1sc(S(=O)(=O)c2ccccc2)nc1S(=O)(=O)c1ccc(C)cc1,-1
